Data taken from the supplement of paper PMC10849652.
Targets with a hit are over-represented here; the source holds about 8,800 in all. About 0.5% of all pairs of compound and target were hits.

Columns and labels:
Experiment in all cases: log2 fold change, soluble protein after heating vs DMSO (PISA); higher = thermal stabilisation; K562 lysate, 10 uM; active = over 0.2 and 3.5 SD of the protein, either way, in both replicates (recomputed)
erlotinib = compound: C#Cc1cccc(Nc2ncnc3cc(OCCOC)c(OCCOC)cc23)c1 [erlotinib]
In short: (§1)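 Quantification was by TMTpro 16plex LC-MS/MS with equalised channel sums, applied to the supernatant after 21,000xg for 90 min. Samples were crude K562 extract at 1 mg/mL protein in PBS pH 7.4 with 1 mM MgCl2, treated with 10 μM compound for 30 min, heated for 3 min across 48°C-58°C, pooled and brought to 0.5% NP-40 at 4°C. Values are log-two fold changes in thermal stability relative to solvent controls, from duplicates.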

[1] = compound: C/C(=N\NC(=O)C1=CC(=CC=C1)S(=O)(=O)N2CCOCC2)/C3=C(C=CC(=C3)Cl)O
In short: as §1

[2] = compound: C1=CC(=CC=C1C2=NC3=C(N2)C=C(C=C3)C(=O)N)OC4=CC=C(C=C4)Cl
In short: as §1

[3] = compound: C1=CC2=C(C=CC(=C2)/C=C\3/C(=O)NC(=NCC4=CC=CS4)S3)N=C1
In short: as §1

[4] = compound: C1=CC2=NC=CN=C2C=C1/C=C/3\C(=O)NC(=O)S3
In short: as §1

[5] = compound: C1=CC=C(C=C1)C2=NC(=C(N2)C3=CC=NC=C3)C4=CC(=C(C=C4)Cl)O
In short: as §1

[6] = compound: C1=CC=C2C(=C1)C3=NNC4=CC=CC(=C43)C2=O
In short: as §1

[7] = compound: C1CCN(C1)C(=O)NC2=CC=CC(=C2)NC3=NC=C(C(=N3)NCCC4=CN=CN4)Br
In short: as §1

[8] = compound: C1CN(CCC1(CC2=CC=C(C=C2)Cl)N)C3=NC=NC4=C3C=CN4
In short: as §1

IRAK-1-4 Inhibitor I = compound: C1COCCN1CCN2C3=CC=CC=C3N=C2NC(=O)C4=CC(=CC=C4)[N+](=O)[O-] [IRAK-1-4 Inhibitor I]
In short: as §1

Measured: log2 fold change

FUBP3 (UniProt Q96I24)
Chain of UniProt Q96I24 (Q96I24 whole entry, looked up): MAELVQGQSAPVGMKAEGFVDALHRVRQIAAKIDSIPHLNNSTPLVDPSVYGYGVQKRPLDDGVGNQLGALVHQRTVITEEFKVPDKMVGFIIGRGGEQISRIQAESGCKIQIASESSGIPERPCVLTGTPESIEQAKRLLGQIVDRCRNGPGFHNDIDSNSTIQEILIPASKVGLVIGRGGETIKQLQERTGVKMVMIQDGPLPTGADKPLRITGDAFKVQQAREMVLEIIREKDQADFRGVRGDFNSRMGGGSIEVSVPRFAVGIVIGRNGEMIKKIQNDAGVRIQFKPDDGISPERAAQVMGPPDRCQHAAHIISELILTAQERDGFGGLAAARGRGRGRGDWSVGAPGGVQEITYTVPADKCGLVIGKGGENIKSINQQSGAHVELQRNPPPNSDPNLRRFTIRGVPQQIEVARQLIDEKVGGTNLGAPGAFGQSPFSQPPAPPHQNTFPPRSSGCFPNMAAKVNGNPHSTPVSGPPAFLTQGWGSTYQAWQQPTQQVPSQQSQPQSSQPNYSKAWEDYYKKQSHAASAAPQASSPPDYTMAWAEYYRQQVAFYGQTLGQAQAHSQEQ
inactive: erlotinib -0.023 | [1] 0.003 | [2] 0.04 | [3] 0.007 | [4] -0.009 | [5] -0.141 | [6] -0.033 | [7] -0.038 | [8] 0.003 | IRAK-1-4 Inhibitor I 0.023

FAU (UniProt E9PR30)
inactive: erlotinib -0.026 | [1] -1.8 | [2] -0.059 | [3] -0.048 | [4] 0.016 | [5] -0.016 | [6] 0 | [7] 0.011 | [8] -0.021 | IRAK-1-4 Inhibitor I 0.053

GCLM (UniProt P48507)
Chain of UniProt P48507 (P48507 whole entry, looked up): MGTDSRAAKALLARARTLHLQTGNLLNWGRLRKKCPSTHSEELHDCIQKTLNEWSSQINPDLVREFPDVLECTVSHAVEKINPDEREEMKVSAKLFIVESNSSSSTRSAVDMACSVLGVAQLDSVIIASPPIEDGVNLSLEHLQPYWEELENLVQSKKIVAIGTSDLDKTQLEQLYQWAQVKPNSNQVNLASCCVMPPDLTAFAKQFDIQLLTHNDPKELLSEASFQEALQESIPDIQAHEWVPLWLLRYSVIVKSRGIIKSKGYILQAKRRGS
inactive: erlotinib -0.012 | [1] 0.021 | [2] 0.006 | [3] 0.007 | [4] 0.023 | [5] -0.001 | [6] -0.034 | [7] 0.014 | [8] 0.039 | IRAK-1-4 Inhibitor I 0.016

ESYT2 (UniProt H7BXI1)
inactive: erlotinib -0.056 | [1] 0.037 | [2] -0.017 | [3] 0.042 | [4] -0.025 | [5] -0.022 | [6] -0.076 | [7] -0.005 | [8] -0.008 | IRAK-1-4 Inhibitor I 0.019

EXOC4 (UniProt Q96A65)
inactive: erlotinib 0.031 | [1] 0.034 | [2] -0.065 | [3] 0.031 | [4] 0.012 | [5] -0.015 | [6] -0.026 | [7] -0.011 | [8] 0.011 | IRAK-1-4 Inhibitor I -0.009

FAM53B (UniProt Q14153)
inactive: erlotinib 0.057 | [1] -0.087 | [2] -0.03 | [3] 0.015 | [4] -0.004 | [5] -0.047 | [6] -0.024 | [7] -0.034 | [8] 0.006 | IRAK-1-4 Inhibitor I 0.203

FMNL1 isoform 3 (UniProt O95466)
inactive: erlotinib -0.045 | [1] 0.045 | [2] -0.006 | [3] -0.102 | [4] -0.062 | [5] -0.004 | [6] 0.018 | [7] -0.006 | [8] 0.019 | IRAK-1-4 Inhibitor I -0.009

FBXO38 (UniProt Q6PIJ6)
Chain of UniProt Q6PIJ6 (Q6PIJ6 whole entry, looked up): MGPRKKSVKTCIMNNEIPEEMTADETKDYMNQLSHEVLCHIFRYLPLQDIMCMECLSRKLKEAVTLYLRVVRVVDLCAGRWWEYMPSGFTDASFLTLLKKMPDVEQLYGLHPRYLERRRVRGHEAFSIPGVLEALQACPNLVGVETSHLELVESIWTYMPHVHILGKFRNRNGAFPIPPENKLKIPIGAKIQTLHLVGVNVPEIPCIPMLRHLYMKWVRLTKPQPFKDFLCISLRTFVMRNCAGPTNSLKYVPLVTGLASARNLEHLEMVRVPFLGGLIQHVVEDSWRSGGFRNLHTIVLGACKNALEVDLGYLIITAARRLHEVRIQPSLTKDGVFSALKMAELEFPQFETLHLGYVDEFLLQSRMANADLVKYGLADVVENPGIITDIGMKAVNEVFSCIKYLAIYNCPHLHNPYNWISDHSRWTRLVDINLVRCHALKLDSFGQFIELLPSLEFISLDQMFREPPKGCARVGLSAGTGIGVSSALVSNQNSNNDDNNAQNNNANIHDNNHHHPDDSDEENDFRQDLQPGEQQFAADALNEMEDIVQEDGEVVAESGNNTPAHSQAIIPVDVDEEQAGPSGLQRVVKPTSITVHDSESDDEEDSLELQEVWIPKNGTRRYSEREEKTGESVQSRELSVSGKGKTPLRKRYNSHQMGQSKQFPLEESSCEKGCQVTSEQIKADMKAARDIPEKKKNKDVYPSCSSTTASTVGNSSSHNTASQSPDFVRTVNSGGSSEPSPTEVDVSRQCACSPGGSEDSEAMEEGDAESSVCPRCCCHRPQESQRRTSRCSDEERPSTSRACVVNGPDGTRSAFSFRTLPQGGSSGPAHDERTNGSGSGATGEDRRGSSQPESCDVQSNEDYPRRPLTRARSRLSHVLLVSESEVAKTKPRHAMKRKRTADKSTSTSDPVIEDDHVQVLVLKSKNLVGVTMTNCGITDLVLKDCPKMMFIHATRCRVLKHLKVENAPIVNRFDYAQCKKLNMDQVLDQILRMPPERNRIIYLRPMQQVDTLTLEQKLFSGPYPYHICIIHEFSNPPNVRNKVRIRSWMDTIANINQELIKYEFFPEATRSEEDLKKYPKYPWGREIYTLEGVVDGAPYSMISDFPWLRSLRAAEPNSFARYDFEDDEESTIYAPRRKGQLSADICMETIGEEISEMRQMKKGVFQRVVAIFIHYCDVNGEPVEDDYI
inactive: erlotinib 0.102 | [1] 0.041 | [2] 0.013 | [3] -0.047 | [4] -0.041 | [5] 0.06 | [6] 0.077 | [7] -0.06 | [8] 0.021 | IRAK-1-4 Inhibitor I -0.052

FBXO9 (UniProt Q9UK97)
inactive: erlotinib -0.06 | [1] 0.126 | [2] 0.091 | [3] 0.013 | [4] 0.086 | [5] 0.01 | [6] -0.032 | [7] 0.019 | [8] -0.108 | IRAK-1-4 Inhibitor I -0.005

EHD2 (UniProt Q9NZN4)
inactive: erlotinib 0.048 | [1] -0.167 | [2] -0.043 | [3] -0.063 | [4] 0.012 | [5] -0.002 | [6] -0.071 | [7] -0.004 | [8] 0.012 | IRAK-1-4 Inhibitor I 0.01

FIBP (UniProt O43427)
inactive: erlotinib -0.071 | [1] -0.027 | [2] 0.022 | [3] 0.067 | [4] 0.018 | [5] 0.041 | [6] 0.079 | [7] -0.064 | [8] 0.029 | IRAK-1-4 Inhibitor I 0.006

EIF3I (UniProt Q13347)
Chain of UniProt Q13347 (Q13347 whole entry, looked up): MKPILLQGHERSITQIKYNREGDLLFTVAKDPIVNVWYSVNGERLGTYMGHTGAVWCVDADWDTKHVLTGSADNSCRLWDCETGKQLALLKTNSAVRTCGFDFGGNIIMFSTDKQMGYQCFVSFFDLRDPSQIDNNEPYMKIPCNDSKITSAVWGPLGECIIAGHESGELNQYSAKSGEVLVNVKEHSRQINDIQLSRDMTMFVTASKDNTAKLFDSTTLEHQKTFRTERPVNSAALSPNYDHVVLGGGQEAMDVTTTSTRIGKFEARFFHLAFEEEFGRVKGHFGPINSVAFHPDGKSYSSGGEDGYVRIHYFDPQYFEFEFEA
inactive: erlotinib 0.013 | [1] 0.033 | [2] -0.029 | [3] 0.001 | [4] 0.022 | [5] 0 | [6] -0.026 | [7] 0.004 | [8] -0.007 | IRAK-1-4 Inhibitor I -0.039

GALNT2 (UniProt Q10471)
inactive: erlotinib -0.028 | [1] 0.005 | [2] -0.098 | [3] 0.054 | [4] -0.004 | [5] -0.04 | [6] -0.056 | [7] -0.045 | [8] 0.002 | IRAK-1-4 Inhibitor I -0.012

EPRS (UniProt P07814)
inactive: erlotinib 0.028 | [1] 0.032 | [2] -0.007 | [3] 0.01 | [4] 0.014 | [5] 0.017 | [6] -0.026 | [7] 0 | [8] -0.004 | IRAK-1-4 Inhibitor I -0.006

EXOC1 (UniProt Q9NV70)
inactive: erlotinib 0.05 | [1] -0.005 | [2] -0.047 | [3] -0.009 | [4] 0.074 | [5] -0.035 | [6] -0.043 | [7] 0.014 | [8] -0.016 | IRAK-1-4 Inhibitor I -0.011

GAPVD1 isoform 6 (UniProt Q14C86)
Chain of UniProt Q14C86 (Q14C86 whole entry, looked up): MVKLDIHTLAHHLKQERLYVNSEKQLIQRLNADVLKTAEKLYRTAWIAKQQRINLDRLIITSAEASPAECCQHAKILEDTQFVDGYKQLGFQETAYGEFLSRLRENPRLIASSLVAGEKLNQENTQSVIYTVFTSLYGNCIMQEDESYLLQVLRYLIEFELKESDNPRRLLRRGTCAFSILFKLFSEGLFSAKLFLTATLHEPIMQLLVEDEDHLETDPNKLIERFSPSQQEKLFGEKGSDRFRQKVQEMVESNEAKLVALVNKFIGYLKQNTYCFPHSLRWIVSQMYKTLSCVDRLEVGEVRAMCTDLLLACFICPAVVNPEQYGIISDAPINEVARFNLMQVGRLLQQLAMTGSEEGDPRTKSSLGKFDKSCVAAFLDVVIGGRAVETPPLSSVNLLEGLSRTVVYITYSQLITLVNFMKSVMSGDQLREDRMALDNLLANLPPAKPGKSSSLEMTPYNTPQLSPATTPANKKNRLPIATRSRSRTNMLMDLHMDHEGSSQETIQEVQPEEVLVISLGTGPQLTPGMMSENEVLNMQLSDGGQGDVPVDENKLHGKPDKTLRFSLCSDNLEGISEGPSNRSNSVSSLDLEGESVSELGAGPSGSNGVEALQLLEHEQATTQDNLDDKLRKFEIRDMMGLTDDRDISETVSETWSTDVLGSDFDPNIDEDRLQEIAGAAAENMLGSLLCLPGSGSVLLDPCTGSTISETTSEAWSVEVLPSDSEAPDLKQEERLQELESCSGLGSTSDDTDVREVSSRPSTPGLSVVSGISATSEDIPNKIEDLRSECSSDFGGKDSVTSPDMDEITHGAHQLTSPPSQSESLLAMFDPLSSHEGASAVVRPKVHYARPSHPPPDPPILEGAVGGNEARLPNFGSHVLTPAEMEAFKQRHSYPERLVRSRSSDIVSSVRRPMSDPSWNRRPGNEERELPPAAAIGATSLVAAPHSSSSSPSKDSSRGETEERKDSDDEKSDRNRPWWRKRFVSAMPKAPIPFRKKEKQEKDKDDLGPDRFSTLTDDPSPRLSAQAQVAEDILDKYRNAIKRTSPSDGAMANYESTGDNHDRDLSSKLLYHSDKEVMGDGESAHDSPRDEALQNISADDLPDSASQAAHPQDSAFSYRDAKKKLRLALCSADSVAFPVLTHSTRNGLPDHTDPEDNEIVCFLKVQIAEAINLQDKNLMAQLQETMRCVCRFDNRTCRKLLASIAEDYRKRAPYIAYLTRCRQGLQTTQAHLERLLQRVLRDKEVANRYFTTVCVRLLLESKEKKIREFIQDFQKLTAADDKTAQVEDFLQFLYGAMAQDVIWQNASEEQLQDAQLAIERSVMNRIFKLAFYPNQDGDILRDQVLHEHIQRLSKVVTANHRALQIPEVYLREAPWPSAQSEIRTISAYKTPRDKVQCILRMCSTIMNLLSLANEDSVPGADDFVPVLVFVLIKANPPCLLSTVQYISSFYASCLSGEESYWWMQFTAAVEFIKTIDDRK
inactive: erlotinib 0.01 | [1] 0 | [2] -0.051 | [3] 0.01 | [4] 0.019 | [5] 0 | [6] -0.013 | [7] 0.007 | [8] -0.025 | IRAK-1-4 Inhibitor I -0.015

EMP3 (UniProt P54852)
Chain of UniProt P54852 (P54852 whole entry, looked up): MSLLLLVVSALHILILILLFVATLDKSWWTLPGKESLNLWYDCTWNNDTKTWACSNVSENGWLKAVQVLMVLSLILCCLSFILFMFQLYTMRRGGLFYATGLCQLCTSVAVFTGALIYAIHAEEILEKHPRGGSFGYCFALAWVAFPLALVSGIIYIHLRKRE
inactive: erlotinib 0.008 | [1] -0.015 | [2] 0.018 | [3] 0.017 | [4] 0.004 | [5] 0 | [6] 0.007 | [7] -0.002 | [8] 0.029 | IRAK-1-4 Inhibitor I 0.053

EGLN1 (UniProt Q9GZT9)
inactive: erlotinib 0.006 | [1] 0.016 | [2] 0.034 | [3] 0.028 | [4] -0.027 | [5] 0.006 | [6] -0.005 | [7] 0.015 | [8] -0.019 | IRAK-1-4 Inhibitor I -0.021

FTL (UniProt P02792)
inactive: erlotinib -0.14 | [1] -0.599 | [2] -0.077 | [3] -0.027 | [4] -0.006 | [5] 0.11 | [6] 0.012 | [7] -0.063 | [8] -0.034 | IRAK-1-4 Inhibitor I 0.169

EFCAB14 (UniProt O75071)
inactive: erlotinib 0.019 | [1] 0.115 | [2] 0.043 | [3] -0.036 | [4] -0.019 | [5] -0.042 | [6] -0.022 | [7] 0.01 | [8] 0.042 | IRAK-1-4 Inhibitor I 0.011

EPB41 (UniProt P11171)
inactive: erlotinib -0.024 | [1] -0.021 | [2] -0.068 | [3] 0.006 | [4] -0.005 | [5] 0 | [6] 0.014 | [7] 0.004 | [8] 0.008 | IRAK-1-4 Inhibitor I -0.028

ECI2 (UniProt O75521)
Chain of UniProt O75521 (O75521 whole entry, looked up): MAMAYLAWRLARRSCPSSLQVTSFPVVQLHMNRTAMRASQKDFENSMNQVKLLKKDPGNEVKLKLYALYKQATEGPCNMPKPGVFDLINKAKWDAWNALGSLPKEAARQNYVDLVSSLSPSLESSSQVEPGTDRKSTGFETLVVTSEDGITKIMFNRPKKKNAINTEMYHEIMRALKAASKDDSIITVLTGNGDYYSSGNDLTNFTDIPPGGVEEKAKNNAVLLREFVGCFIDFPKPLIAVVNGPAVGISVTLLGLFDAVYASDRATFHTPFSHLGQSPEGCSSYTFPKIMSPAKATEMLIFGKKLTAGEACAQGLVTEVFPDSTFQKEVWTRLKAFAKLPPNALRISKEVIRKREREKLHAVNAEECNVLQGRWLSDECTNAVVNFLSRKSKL
inactive: erlotinib 0.032 | [1] 0.01 | [2] 0.024 | [3] -0.011 | [4] 0.022 | [5] -0.019 | [6] -0.111 | [7] -0.03 | [8] 0.045 | IRAK-1-4 Inhibitor I 0.054

FARSB (UniProt Q9NSD9)
Chain of UniProt Q9NSD9 (Q9NSD9 whole entry, looked up): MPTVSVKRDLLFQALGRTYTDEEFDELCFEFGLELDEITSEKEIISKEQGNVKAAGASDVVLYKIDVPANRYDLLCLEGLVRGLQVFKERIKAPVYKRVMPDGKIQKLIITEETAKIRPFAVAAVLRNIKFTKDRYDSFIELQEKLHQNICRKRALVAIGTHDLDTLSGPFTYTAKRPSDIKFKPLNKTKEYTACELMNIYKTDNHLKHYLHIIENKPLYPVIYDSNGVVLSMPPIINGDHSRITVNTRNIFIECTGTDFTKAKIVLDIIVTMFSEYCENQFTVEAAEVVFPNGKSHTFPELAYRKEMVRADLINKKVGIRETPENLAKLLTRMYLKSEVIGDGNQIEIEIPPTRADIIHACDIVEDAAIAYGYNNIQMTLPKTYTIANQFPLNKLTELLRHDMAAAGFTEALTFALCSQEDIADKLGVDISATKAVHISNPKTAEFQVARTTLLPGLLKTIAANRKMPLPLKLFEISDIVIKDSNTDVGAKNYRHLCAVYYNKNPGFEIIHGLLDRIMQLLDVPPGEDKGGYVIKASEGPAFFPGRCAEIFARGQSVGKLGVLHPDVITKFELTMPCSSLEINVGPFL
inactive: erlotinib -0.004 | [1] 0.019 | [2] -0.007 | [3] -0.01 | [4] -0.02 | [5] 0.039 | [6] -0.021 | [7] -0.004 | [8] 0.011 | IRAK-1-4 Inhibitor I -0.027

EDARADD (UniProt Q8WWZ3)
inactive: erlotinib 0.013 | [1] -0.022 | [2] 0.045 | [3] 0.019 | [4] -0.027 | [5] 0.049 | [6] -0.03 | [7] -0.035 | [8] -0.064 | IRAK-1-4 Inhibitor I 0.031

EIF2B4 isoform 2 (UniProt Q9UI10)
inactive: erlotinib 0.031 | [1] 0.027 | [2] 0.008 | [3] 0.041 | [4] 0.009 | [5] 0.013 | [6] -0.04 | [7] -0.006 | [8] -0.008 | IRAK-1-4 Inhibitor I 0.03

EED, A0A5F9ZI63
inactive: erlotinib 0.019 | [1] 0.042 | [2] -0.033 | [3] 0.017 | [4] -0.019 | [5] -0.012 | [6] 0.003 | [7] 0.003 | [8] 0.023 | IRAK-1-4 Inhibitor I 0.021

FTSJ1 (UniProt Q9UET6)
inactive: erlotinib -0.008 | [1] 0 | [2] 0.039 | [3] 0.005 | [4] -0.025 | [5] 0.07 | [6] 0.034 | [7] -0.007 | [8] 0.016 | IRAK-1-4 Inhibitor I 0.019

FLAD1 (UniProt Q8NFF5)
inactive: erlotinib 0.001 | [1] -0.108 | [2] -0.047 | [3] -0.054 | [4] -0.035 | [5] 0.012 | [6] 0.045 | [7] -0.028 | [8] -0.027 | IRAK-1-4 Inhibitor I 0.001

DTYMK (UniProt P23919)
inactive: erlotinib -0.013 | [1] 0.025 | [2] 0.01 | [3] -0.017 | [4] 0.024 | [5] -0.016 | [6] 0.004 | [7] 0.01 | [8] -0.027 | IRAK-1-4 Inhibitor I -0.028

EEFSEC (UniProt P57772)
inactive: erlotinib -0.006 | [1] 0.054 | [2] -0.044 | [3] -0.022 | [4] 0.006 | [5] -0.044 | [6] -0.054 | [7] -0.025 | [8] -0.007 | IRAK-1-4 Inhibitor I -0.024
